# Screens deposited in PubChem BioAssay by Broad Institute.
# ROS inducer – raises reactive oxygen species in U2OS cancer cells; 46,000 compounds, 2% hits; U2OS ROS induction, H2DCF-DA fluorescence; ROS induction (% of piperlongumine), % at 10 µM; in the data active = ROS induction above about 79%, passing the limit was not always enough;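 note: 0% = DMSO vehicle median and 100% = reference compound median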
# An asterisk follows results filed as active. Only a selection was taken, and hits are over-represented in it overall.
SMILES,ROS inducer
C[C@@H]1CN([C@H](C)CO)C(=O)c2cc(NC(=O)Nc3cccc4ccccc34)ccc2O[C@H]1CN(C)S(=O)(=O)c1ccc(F)cc1,10
C[C@H]1CN([C@@H](C)CO)C(=O)c2cc(NS(=O)(=O)c3cccs3)ccc2O[C@H]1CN(C)S(=O)(=O)c1cn(C)cn1,-7
C[C@@H]1CCCCO[C@H](CN(C)C(=O)Nc2cccc3ccccc23)[C@@H](C)CN([C@H](C)CO)C(=O)c2cc(NS(=O)(=O)c3ccc(Cl)cc3)ccc2O1,89*
C[C@@H]1CN([C@@H](C)CO)C(=O)CCCn2nncc2CO[C@@H]1CN(C)CC1CC1,0
Cc1noc(C)c1S(=O)(=O)Nc1ccc2c(c1)C(=O)N([C@H](C)CO)C[C@H](C)[C@H](CN(C)C(=O)NC1CCCCC1)O2,-12
Cc1cc(/C=C2/C(=N)N3C=CSC3=NC2=O)c(C)n1-c1ccccc1,220*
Cc1cc2nc(Sc3c([N+](=O)[O-])nc(C)n3Cc3ccccc3)[nH]c2cc1C,17
C[C@H]1CN([C@@H](C)CO)C(=O)c2cc(NC(=O)Nc3ccc(F)cc3)ccc2O[C@@H]1CN(C)Cc1ccc(-c2ccccc2)cc1,10
O=C(COc1ccc([N+](=O)[O-])cc1)Nc1cccnc1,0
Cc1noc(C)c1NC(=O)N(C)C[C@H]1Oc2c(NC(=O)Nc3ccc4c(c3)OCO4)cccc2C(=O)N([C@H](C)CO)C[C@H]1C,-5
COCCOC(=O)N1C(=O)[C@@]2(c3cc(C#CCCO)ccc31)[C@H](c1ccc(O)cc1)N1[C@H](c3ccccc3)[C@H](c3ccccc3)OC(=O)[C@H]1[C@@H]2C(N)=O,12
COc1cc([C@@H]2c3cc4c(cc3[C@@H](OC3OC5COC(C)OC5C(O)C3O)[C@H]3COC(=O)[C@H]23)OCO4)cc(OC)c1O (stereo partly specified),0
C=CCNC(=O)[C@H]1[C@@H]2C(=O)O[C@@H](c3ccccc3)[C@@H](c3ccccc3)N2[C@@H](c2ccccc2OCCO)[C@]12C(=O)N(C(=O)OCCOC)c1ccc(C#CC3=CCCCC3)cc12,177*
Cc1ccc(-n2c(SCC(=O)c3ccc(Cl)cc3)nnc2-c2ccco2)cc1,46
C[C@@H]1CN([C@H](C)CO)C(=O)Cc2cc(NC(=O)Cc3cn(C)c4ccccc34)ccc2O[C@@H]1CN(C)Cc1ccc(-c2ccccc2)cc1,109*
COc1cc2oc(-c3ccccc3)cc(=O)c2c(O)c1OC,31
Cc1cc(C)c(C#N)c(SCCS(=O)(=O)c2nc3ccccc3s2)n1,141*
CC(=O)Nc1ccccc1NC(=O)COc1ccc([N+](=O)[O-])cc1,-10
C[C@H](CO)N1C[C@H](C)[C@@H](CN(C)Cc2ccc(-c3ccccc3)cc2)Oc2c(NC(=O)Nc3cccc4ccccc34)cccc2C1=O,17
CCN(CC)c1cc(-c2cccs2)nc(SCC(=O)c2cccs2)c1C#N,220*
COc1ccc(S(=O)(=O)N(C)CC(=O)NC2CCCC2)cc1C,27
CC(C)NC(=O)N(C)C[C@@H]1Oc2ccc(NC(=O)Nc3ccc4c(c3)OCO4)cc2CC(=O)N([C@H](C)CO)C[C@@H]1C,6
COc1ccc(-c2c(C#N)c(SCC(=O)c3ccccc3)nc3c2C(=O)CC(C)(C)C3)cc1,138*
COc1ccc(NC(=O)COc2ccccc2OC)cc1OC,-1
C[C@@H]1CN([C@@H](C)CO)C(=O)c2cccc(NS(=O)(=O)c3ccc(F)cc3)c2O[C@H]1CN(C)Cc1ccc(Oc2ccccc2)cc1,31
SMILES,ROS inducer
COc1cc(OC)c2c(=O)c(O)c(-c3ccc(OC)c(OC)c3)oc2c1,83*
CC1(C)C(=O)C=CC2(C)C1CC(O)C1(C)C3=CCC(c4ccoc4)C3(C)CCC21 (stereo unspecified),14
Cc1ccc(Cl)cc1NC(=O)CN(c1ccccc1F)S(C)(=O)=O,-9
C=CCNC(=O)[C@@H]1[C@H]2C(=O)O[C@H](c3ccccc3)[C@H](c3ccccc3)N2[C@H](c2ccccc2OCCO)[C@@]12C(=O)N(C(=O)OCCOC)c1ccc(C#CC3(O)CCCCCC3)cc12,98*
Cc1ccc(C)c(NC(=O)CCCN2C(=O)c3ccccc3C2=O)c1,-5
C[C@@H]1CN([C@@H](C)CO)C(=O)Cc2cc(NS(=O)(=O)c3ccc(Cl)cc3)ccc2O[C@@H]1CN(C)C(=O)Nc1ccc2c(c1)OCO2,22
C[C@@H]1CN([C@H](C)CO)C(=O)c2cc(NS(=O)(=O)c3cn(C)cn3)ccc2O[C@@H]1CN(C)Cc1ccc(Oc2ccccc2)cc1,-19
COc1ccc(S(=O)(=O)N(C)C[C@H]2Oc3ccc(NC(=O)Nc4ccc(F)cc4)cc3C(=O)N([C@H](C)CO)C[C@@H]2C)cc1,38
COc1ccc(S(=O)(=O)Nc2ccc3c(c2)CC(=O)N([C@H](C)CO)C[C@H](C)[C@H](CN(C)Cc2ccc(Oc4ccccc4)cc2)O3)cc1,26
C[C@@H]1CN([C@H](C)CO)C(=O)c2cccc(NC(=O)Nc3ccc(F)cc3)c2O[C@@H]1CN(C)Cc1ccc2c(c1)OCO2,-5
Cc1ccc(-c2nc(S(=O)(=O)c3ccc(F)cc3)c(NCc3ccco3)o2)cc1,6
O=C1c2ccccc2NC(c2ccccc2)N1NS(=O)(=O)c1ccccc1 (stereo unspecified),-9
C[C@H]1CN([C@@H](C)CO)C(=O)Cc2cc(NS(=O)(=O)c3ccccc3)ccc2O[C@@H]1CN(C)C(=O)Nc1ccccc1,-7
C[C@@H]1CCCCO[C@H](CN(C)CC2CCCCC2)[C@@H](C)CN([C@H](C)CO)C(=O)c2cc(NS(=O)(=O)c3ccccc3)ccc2O1,119*
C[C@H]1CN([C@@H](C)CO)C(=O)CCCn2cc(nn2)CO[C@H]1CN(C)S(=O)(=O)c1ccccc1,-22
Cc1noc(C)c1NC(=O)Nc1cccc2c1O[C@@H](CN(C)C)[C@H](C)CN([C@H](C)CO)C2=O,-15
COc1ccc(S(=O)(=O)N(C)C[C@H]2OCCCC[C@@H](C)Oc3ccc(NS(=O)(=O)c4c(C)noc4C)cc3C(=O)N([C@H](C)CO)C[C@@H]2C)cc1,12
